Test results reported in PubChem BioAssay AID2685 (National Center for Advancing Translational Sciences (NCATS), 2010).
In all, about 320,000 compounds went through this assay and about 2,100 (0.66%) were called active. Not shown: some 53% with an inconclusive outcome. Calls follow the shape of the dose curve; as a rule, active = well fitted inhibition curve with a large enough effect in the signal ratio, with a control signal flat (not every such curve was filed as active); inconclusive = small, poorly fitted or top-dose-only effect, or effect the other way, or a change in a side signal; inactive = flat fitted curve, though single readings scatter; the % refers to the signal ratio. The full list was thinned out, with actives kept by preference.

Experiment: qHTS Assay for Lipid Storage Modulators in Drosophila S3 Cells;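 as to cell number change: cells counted by Cell Tracker Red CMTPX staining in the red channel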; as to lipid storage change, negative = inhibition: % is scaled to controls: 0 for no effect and ±100 for the full control effect
Details: BODIPY lipid droplet fluorescence, 18-24 h, cells fed with added oleic acid; cell number change: measured here: cell count max response; series mostly up to 46.1 µM; lipid storage change, negative = inhibition: at the top concentration
Summary of the method: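 Drosophila S3 cells got compounds at several concentrations plus oleic acid (400 uM solution). Laser-scanning cytometry with 488 nm excitation read lipid droplets at 500-530 nm and cells at 575-640 nm. Percent activity was relative to 20 uM Triacsin C.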
Potency is read from the fitted curve at half-maximal effect.

Which Potency does the source give for `CCOc1ccc(N2C(=O)Cc3ccccc3C2=O)cc1` here?
The Potency was 29.1 µM (active).

And the cell number change?
The cell number change was 0.833%.

Which results are given for `O=c1c(Cc2c(F)cccc2Cl)c(O)ccn1CCc1ccccn1`?
Potency: 14.1 µM (active); cell number change: -22%

What does the source list for `CN1C(C(=O)NCc2ccco2)CC2Cn3c(nc4cc5ccccc5cc43)C21` (stereo unspecified)?
lipid storage change, negative = inhibition: 11.7% (inactive); cell number change: 2.89%

For `Cc1ccccc1OC(C)C(=O)N1CCC(Cc2ccccc2)CC1` (stereo unspecified), which “lipid storage change, negative = inhibition” value is on record?
The value was -2.98% (inactive).

What about the cell number change of the same compound?
Its cell number change is 12.1%.

Which “outcome” value does the source give for `Cc1ccc2c(COC(=O)c3ccccc3OC(F)F)cc(=O)oc2c1` here?
Its value is “inactive”.

And the cell number change?
The cell number change was 26.6%.

What does the source list for `CC(=O)Nc1ccc(S(=O)(=O)Nc2nnc(C3CCCCC3)s2)cc1`?
Potency: 3.66 µM (active); cell number change: 6.53%

For `CCOc1ccc(Nc2cc3n(c(=O)n2)CCc2cc(OC)c(OC)cc2-3)cc1`, which “lipid storage change, negative = inhibition” value is on record?
Its value is -11.1% (inactive).

What about the cell number change of the same compound?
The cell number change was -17.4%.

Which “lipid storage change, negative = inhibition” value does the source give for `CCN(CC)C1CCN(Cc2cn[nH]c2-c2ccc(OC)c(F)c2)C1` (stereo unspecified) here?
Its value is 5.24% (inactive).

And the cell number change?
The cell number change was 7.18%.

With `O=C(NCC1CCCN1S(=O)(=O)c1ccccc1)C(=O)NC1CC1` (stereo unspecified) as the compound, how does the “lipid storage change, negative = inhibition” value read?
The value was 18.1% (inactive).

Which results are given for `Cc1c(CCOC(=O)CC23CC4CC(CC(C)(C4)C2)C3)sc[n+]1CC(=O)c1ccccc1`?
lipid storage change, negative = inhibition: -14.6% (inactive); cell number change: -7.33%

With `CCNc1nc(N)nc(-c2cc(Cl)ccc2OC)n1` as the compound, how does the Potency read?
Its Potency is 3.66 µM (active).

What about the cell number change of the same compound?
Its cell number change is -11.6%.

Which “lipid storage change, negative = inhibition” value does the source give for `COc1ccc2c(=O)c3ccccc3oc2c1` here?
The value was -3.99% (inactive).

And the cell number change?
Its cell number change is -11.6%.

Which results are given for `CCOc1ccc(S(=O)(=O)Oc2ccc3ccccc3c2)cc1`?
lipid storage change, negative = inhibition: -14.9% (inactive); cell number change: -10%

What does the source list for `O=C(NC1CCCCC1)c1cc(-c2ccc(F)cc2)on1`?
Potency: 23.1 µM (active); cell number change: 15.8%

What does the source list for `COc1ccccc1-n1cnnc1SCC(=O)N1CCOCC1`?
Potency: 0.0146 µM (active); cell number change: -10.4%

What does the source list for `COc1ccccc1NC(=O)Nc1c(C)nn(C)c1C`?
lipid storage change, negative = inhibition: 4.48% (inactive); cell number change: 22.1%

With `Cc1ccc(O)c(NC(=O)CN(C)S(=O)(=O)c2ccc(Cl)cc2)c1` as the compound, how does the “lipid storage change, negative = inhibition” value read?
The value was -11.4% (inactive).

What about the cell number change of the same compound?
The cell number change was 2.51%.

With `O=C(CN(C(=O)CCC(=O)Nc1ccccn1)c1ccc2c(c1)OCCO2)NCCc1ccccc1` as the compound, how does the “lipid storage change, negative = inhibition” value read?
The value was 9.9% (inactive).

What about the cell number change of the same compound?
The cell number change was -14.1%.

For `CC(NC(=O)CCC(=O)NC(C)C1COc2ccccc2O1)C1COc2ccccc2O1` (stereo unspecified), which “outcome” value is on record?
The value was “inactive”.

What about the cell number change of the same compound?
Its cell number change is -1.04%.

For `CCC(Sc1nnc(C)s1)C(=O)Nc1nccs1` (stereo unspecified), which “lipid storage change, negative = inhibition” value is on record?
Its value is 11.8% (inactive).

What about the cell number change of the same compound?
The cell number change was -15.3%.

With `CCOC(=O)N1CCN(C(=O)C2CCN(S(=O)(=O)c3cc(Cl)ccc3Cl)CC2)CC1` as the compound, how does the “lipid storage change, negative = inhibition” value read?
The value was 9.01% (inactive).

What about the cell number change of the same compound?
Its cell number change is -24.4%.

What does the source list for `Cc1ccc(-c2nn(CC(=O)O)c(=O)c3ccccc23)cc1`?
lipid storage change, negative = inhibition: 4.71% (inactive); cell number change: -4.34%

With `CC1CCCCC1NC(=O)c1ccc(S(=O)(=O)NCC2CCCO2)cc1` (stereo unspecified) as the compound, how does the “lipid storage change, negative = inhibition” value read?
The value was -16% (inactive).

What about the cell number change of the same compound?
Its cell number change is 3.19%.

With `COc1ccc(-c2[nH]ncc2CN(C)C(C)c2cccs2)c(F)c1` (stereo unspecified) as the compound, how does the “lipid storage change, negative = inhibition” value read?
The value was 2.81% (inactive).

What about the cell number change of the same compound?
The cell number change was 8.77%.

What does the source list for `O=C(Nc1cc(=O)[nH]c2ncnn12)c1ccccc1`?
lipid storage change, negative = inhibition: 5.81% (inactive); cell number change: -8.14%

Which “lipid storage change, negative = inhibition” value does the source give for `N#Cc1nc(Cc2ccccc2)oc1NCc1ccccc1` here?
The value was -3.57% (inactive).

And the cell number change?
The cell number change was -21%.

Which results are given for `O=C(CCCC(=O)c1ccccc1)NCCc1ccccc1F`?
lipid storage change, negative = inhibition: 2.38% (inactive); cell number change: 22%

With `Cc1ccc(/C=C/S(=O)(=O)NCC(=O)OCC(=O)N2CC(=O)Nc3ccccc32)cc1` as the compound, how does the “lipid storage change, negative = inhibition” value read?
The value was -12.9% (inactive).

And the cell number change?
The cell number change was 5.37%.

Which “outcome” value does the source give for `COc1ccc(NC(=O)c2ccc(S(=O)(=O)N3CCCCC3)cc2)c(OC)c1` here?
Its value is “inactive”.

And the cell number change?
Its cell number change is -34.1%.

Which Potency does the source give for `Cc1ccc2c(COC(=O)c3ccccc3Cl)cc(=O)oc2c1` here?
Its Potency is 1.64 µM (active).

What about the cell number change of the same compound?
Its cell number change is 0.403%.

For `COc1cc(CNCCSc2nnnn2C)cc(Br)c1OCc1ccccc1`, which “lipid storage change, negative = inhibition” value is on record?
The value was 7.07% (inactive).

And the cell number change?
Its cell number change is -4.04%.

Which “outcome” value does the source give for `CCC(C)c1ccc(NC(=O)Nc2cnccn2)cc1` (stereo unspecified) here?
Its value is “inactive”.

And the cell number change?
The cell number change was 13.7%.

With `COc1ccc(/C=C2\N=C(c3ccccc3)N(c3ccc(C(=O)O)cc3)C2=O)cc1OC` as the compound, how does the “outcome” value read?
The value was “inactive”.

With `NC1=NC(=O)/C(=C/c2cccs2)S1` as the compound, how does the “lipid storage change, negative = inhibition” value read?
Its value is 15.7% (inactive).

And the cell number change?
Its cell number change is -5.63%.

Which results are given for `CCOC(=O)C1=C(C)Nc2ccccc2N=C1NC(=O)/C=C/c1ccc(OC)cc1OC`?
lipid storage change, negative = inhibition: 10.8% (inactive); cell number change: 0.577%

For `Cc1ccc(C(=O)C(OC(=O)CCC(=O)Nc2cccc(C)c2)c2ccccc2)cc1` (stereo unspecified), which “lipid storage change, negative = inhibition” value is on record?
The value was -7.6% (inactive).

What about the cell number change of the same compound?
Its cell number change is -1.69%.

For `COc1ccccc1CNC(=O)COC(=O)c1ccc(C)s1`, which Potency is on record?
Its Potency is 8.2 µM (active).

And the cell number change?
Its cell number change is 8.78%.

Which results are given for `Cn1c2c(c(=O)n(C)c1=O)C(NC(=O)c1ccco1)(C(F)(F)F)C(=O)N2` (stereo unspecified)?
lipid storage change, negative = inhibition: 9.46% (inactive); cell number change: 6.96%

For `O=C(Nc1cccc(OC(=O)c2ccc(Br)o2)c1)c1ccccc1`, which “lipid storage change, negative = inhibition” value is on record?
The value was 4.19% (inactive).

What about the cell number change of the same compound?
Its cell number change is 11.8%.

Which “lipid storage change, negative = inhibition” value does the source give for `COc1ccccc1NC(=O)N1C2CCCC1CC(NC(=O)c1ccccc1)C2` (stereo unspecified) here?
Its value is -1.34% (inactive).

And the cell number change?
Its cell number change is 9.36%.

Which “lipid storage change, negative = inhibition” value does the source give for `CSc1nnc(C)c(=O)n1COC(=O)COc1ccc(Cl)cc1` here?
The value was 8.1% (inactive).

What about the cell number change of the same compound?
Its cell number change is 11.4%.

For `O=C(O)CNS(=O)(=O)Cc1ccccc1`, which “lipid storage change, negative = inhibition” value is on record?
Its value is 5.11% (inactive).

What about the cell number change of the same compound?
The cell number change was 2.83%.

For `Cc1ccc(NC(=O)CCNS(=O)(=O)c2cccc3nonc23)cc1`, which “lipid storage change, negative = inhibition” value is on record?
Its value is 14.5% (inactive).

And the cell number change?
Its cell number change is 12.6%.

Which “outcome” value does the source give for `Cc1ccc(NC(=O)COC(=O)CCc2ccc(S(=O)(=O)N3CCOCC3)cc2)c(C)c1` here?
Its value is “inactive”.

What about the cell number change of the same compound?
Its cell number change is 16.8%.

Which Potency does the source give for `O=C(Nc1nccs1)c1ccc(-c2ccc(F)c(Cl)c2)o1` here?
Its Potency is 10.3 µM (active).

And the cell number change?
The cell number change was -11.8%.

For `O=c1oc(-c2cccc([N+](=O)[O-])c2)nc2ccccc12`, which “lipid storage change, negative = inhibition” value is on record?
The value was 12% (inactive).

What about the cell number change of the same compound?
Its cell number change is 0.88%.

For `CC(Sc1ccccc1)C(=O)N1CCN(S(=O)(=O)c2ccccc2)CC1` (stereo unspecified), which Potency is on record?
Its Potency is 0.0103 µM (active).

And the cell number change?
The cell number change was 22.7%.

Which results are given for `COC(CNC(=O)c1ccc(CS(=O)(=O)c2ccc(C)cc2)o1)OC`?
lipid storage change, negative = inhibition: 5.22% (inactive); cell number change: 23.5%

With `O=C(COC(=O)c1ccc(Cl)c(S(=O)(=O)N2CCCCC2)c1)NCC1CCCO1` (stereo unspecified) as the compound, how does the “lipid storage change, negative = inhibition” value read?
Its value is 7.99% (inactive).

And the cell number change?
Its cell number change is 18.1%.
